Experimental findings from PubChem BioAssay are described below.

A number with no mark means an inactive call. Activity calls are given as the source filed them.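 Rule for the calls: active = growth inhibition above 50% at the single 2 µM test dose, taken to imply half-maximal potency below 2 µM; inactive = the rest.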

The assay is described as follows: antimalarial activity against Dd2 strain (AID 2302).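 Note: 0% = DMSO untreated growth and 100% = chloroquine plus artemisinin killed control.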 The settings on record: P. falciparum Dd2 in RBCs, LDH growth readout, 72 h; at 2 µM; active compounds read high.
As to `Cc1ccc2[nH]c(C)c(Br)c(=O)c2c1`, the growth inhibition was 84% (active).

In the case of `NC(=O)c1cccc(CNCc2ccc(-c3cccc(-c4nc5ccccc5[nH]4)c3)cc2)c1`, the growth inhibition is 94% (active).

As to `O=C(Nc1cc2cc(-c3ccc(CN4CCCCC4)cc3)ccc2n2cnnc12)NC1CCCC1`, the growth inhibition was 98% (active).

Consider `CN1CCC(NCc2ccc(-c3ccc(Cl)cc3)cc2)CC1`, for which the growth inhibition was 43%.

Take `CCCNc1ccc2nccc(CCN3CCC(NCc4ccc5c(n4)NC(=O)CS5)CC3)c2n1`: the growth inhibition is -1%.

With `COc1cc2c(C3CCN(CC4CCN(C(=O)/C=C/c5ccc(Cl)c(Cl)c5)CC4)CC3)c[nH]c2cn1`, the growth inhibition is 88% (active).

In the case of `COc1cccc(CNC[C@@H](O)[C@H](Cc2ccccc2)NC(=O)c2cc(NC(C)C)cc(N3CCCCS3(=O)=O)c2)c1`, the growth inhibition was 97% (active).

For `COc1ccc(NC(=O)/C=C/c2ccccc2Cl)cc1OCCN1CCC(N2CCCC2)CC1`, the growth inhibition was 23%.

Regarding `Clc1ncnc2scc(-c3ccc(Br)cc3)c12`, the growth inhibition is 96% (active).

Turning to `Cc1cccc(Nc2nc(C)cc(N3CCCN(CC4CCCCC4)CC3)n2)c1`, the growth inhibition is 21%.

On to `O=C(Nc1ccc2c(c1)OCO2)c1cc(-c2cccnc2)cnc1NCc1ccc2c(c1)OCO2`, for which the growth inhibition is 1%.

As for `Cc1ccnc(NC(c2cccc(Cl)c2Cl)c2ccc3cccnc3c2O)c1` (stereo not given), the growth inhibition was 38%.

Regarding `O=C(Nc1cccc(CN2CCCN(Cc3ccc(O)cc3)CC2)c1)c1cc(F)cc(F)c1`, the growth inhibition is 13%.

As for `NC1=NC(c2ccccc2)(c2ccccc2)C(=O)N1Cc1ccc(-c2cccnc2)cc1`, the growth inhibition was 94% (active).

Regarding `CN1CCN(c2cccc(Nc3nccc(NCC(O)c4ccccc4)n3)c2)CC1` (stereo not given), the growth inhibition is 4%.

`CCC(C)(C)c1ccc(N2C(N)=NC(N)=NC2(C)C)cc1`: the growth inhibition was 4%.

As to `CC(CNC(=O)C(c1cc2ccccc2o1)N1CCN(C(c2ccccc2)c2ccccc2)CC1)c1ccccc1` (stereo not given), the growth inhibition was 89% (active).

Turning to `Cn1cnc(CCNC(=O)c2ccc(-c3ccc(-c4nc5ccc(C(F)(F)F)cc5[nH]4)s3)cc2)c1`, the growth inhibition is 99% (active).

In the case of `CN1CCN(c2cc(-c3cccnc3)nc(-c3ccncc3)n2)CC1`, the growth inhibition was 89% (active).

For `COc1ccc2nccc([C@@H](O)CN3CC[C@H](NCc4ccc5c(n4)NC(=O)CS5)[C@H](F)C3)c2c1`, the growth inhibition was 88% (active).

In the case of `c1ccc(-c2cc(NCCNc3cc(-c4ccccc4)nc4ccccc34)c3ccccc3n2)cc1`, the growth inhibition is 11%.

In the case of `NC1=NC2(CCCCC2)N(OCC2CCCCC2)C(N)=N1`, the growth inhibition is 49%.

Consider `O=C(Nc1ccc(OC2CCN(Cc3ccc(F)cc3)CC2)c(Cl)c1)c1ccoc1`, for which the growth inhibition is 90% (active).

For the compound `O=S(=O)(Nc1cccc(CCN2CCC(N3CCCCC3)CC2)c1)c1cccc(C(F)(F)F)c1`, the growth inhibition was 13%.

Take `Cc1c(C(=O)N2CCCC(C(F)(F)F)C2)sc2cccc(F)c12` (stereo not given): the growth inhibition is 89% (active).

As to `CC(C)[C@H](NC(=O)c1ccc(O)c(-c2ccc(Cl)c(Cl)c2)c1)C(=O)NC1CCCCCC1`, the growth inhibition is 99% (active).

Consider `Cc1ccc(NC(=O)c2ccc3ncccc3c2)cc1OC1CCN(Cc2ccco2)C1` (stereo not given), for which the growth inhibition is 42%.

Turning to `CCCCCN1CCCC(CNS(=O)(=O)c2ccc(C(=O)Nc3ccc(C(F)(F)F)cc3)cc2)C1` (stereo not given), the growth inhibition was -9%.

Regarding `Cn1cncc1C(=O)Nc1cccc(-c2ccc(-c3nc4ccccc4[nH]3)s2)c1`, the growth inhibition was 25%.

Consider `CCCCOc1ccc(N2C(N)=NC(N)=NC2(C)C)cc1`, for which the growth inhibition is 3%.

With `COc1ccc(NC(=O)Nc2cccc(-c3cccc(-c4nc5c(C)cccc5[nH]4)c3)c2)cc1`, the growth inhibition is 43%.

Consider `O=C(Nc1cccc(-c2ccc(-c3nc4ccc(C(F)(F)F)cc4[nH]3)s2)c1)c1cnc[nH]1`, for which the growth inhibition was 36%.

Turning to `COc1cccc2cc(C(=O)N[C@@H](CC(C)C)C(=O)N[C@H](/C=N/N3C(=O)CN(Cc4ccccc4)C3=O)CCc3ccccc3)oc12`, the growth inhibition was 52% (active).

For the compound `CCOc1ccc(-c2nc(NC(=O)Cc3cccc(OC)c3)sc2C)cc1`, the growth inhibition is 28%.

Regarding `Cc1ccc(C2CC(c3cccs3)=NN2C(=O)c2ccc(Br)o2)cc1` (stereo not given), the growth inhibition is 69% (active).

For `CNc1ccc(CNCc2ccc(-c3ccc(-c4nc5ccc(C(F)(F)F)cc5[nH]4)s3)cc2)cc1`, the growth inhibition is 97% (active).

Take `Cc1ccc([N+](=O)[O-])cc1NC(=O)N(CC(O)c1ccccc1)C1CCCCC1` (stereo not given): the growth inhibition is 98% (active).

Consider `COc1ccc(CCN(C)CCOc2ccc(NC(=O)c3cc(SC)cc4c(=O)c5ccccc5[nH]c34)cc2)cc1OC`, for which the growth inhibition was 44%.

For `CC(C)C(C(=O)Nc1ccc(S(=O)(=O)N(C)C)cc1)c1ccc(Cl)cc1` (stereo not given), the growth inhibition is 98% (active).

For the compound `NC(=O)c1ccc(C(=O)Nc2cccc(-c3ccc(-c4nc5ccc(C(F)(F)F)cc5[nH]4)cc3)c2)cc1`, the growth inhibition is 31%.
